Consider five compounds from PubChem BioAssay.

Activity calls are given as the source filed them. Unless noted, how the calls were made is not given here.

The nature of assay [1]: anti-His antibody binders, primary screen, artefact control for SMM control protein annotation, biochemical, small-molecule microarray, 635 nm fluorescence (AID 1128).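 Further: score merges feature fluorescence with signal-to-noise for each printed compound spot.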 As to conditions: anti-His Alexa647 antibody binding, higher = more signal.
Assay [2] concerns Human papillomavirus type 1a E7 protein (residues 1-88). Nature of the assay: HPV1a E7 small-molecule binders, primary screen, biochemical, small-molecule microarray, residues 1-88, 635 nm (AID 1129). The note with it: small-molecule microarray binding, fluorescence 635 nm; higher = more signal.
Assay [3] deals with Focal adhesion kinase 1 (Homo sapiens) (UniProt Q05397). Nature of the assay: small-molecule microarray binders of FAK, primary screen, biochemical, 635/667 nm fluorescence, BSA, DTT (AID 1130).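 Further: composite of spot emission at 667 nm and signal to noise over triplicate slides.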 The note with it: PTK2 binding, 635 nm fluorescence, higher = more signal.
Sequence of Focal adhesion kinase 1 (Homo sapiens) (Q05397 whole entry, looked up): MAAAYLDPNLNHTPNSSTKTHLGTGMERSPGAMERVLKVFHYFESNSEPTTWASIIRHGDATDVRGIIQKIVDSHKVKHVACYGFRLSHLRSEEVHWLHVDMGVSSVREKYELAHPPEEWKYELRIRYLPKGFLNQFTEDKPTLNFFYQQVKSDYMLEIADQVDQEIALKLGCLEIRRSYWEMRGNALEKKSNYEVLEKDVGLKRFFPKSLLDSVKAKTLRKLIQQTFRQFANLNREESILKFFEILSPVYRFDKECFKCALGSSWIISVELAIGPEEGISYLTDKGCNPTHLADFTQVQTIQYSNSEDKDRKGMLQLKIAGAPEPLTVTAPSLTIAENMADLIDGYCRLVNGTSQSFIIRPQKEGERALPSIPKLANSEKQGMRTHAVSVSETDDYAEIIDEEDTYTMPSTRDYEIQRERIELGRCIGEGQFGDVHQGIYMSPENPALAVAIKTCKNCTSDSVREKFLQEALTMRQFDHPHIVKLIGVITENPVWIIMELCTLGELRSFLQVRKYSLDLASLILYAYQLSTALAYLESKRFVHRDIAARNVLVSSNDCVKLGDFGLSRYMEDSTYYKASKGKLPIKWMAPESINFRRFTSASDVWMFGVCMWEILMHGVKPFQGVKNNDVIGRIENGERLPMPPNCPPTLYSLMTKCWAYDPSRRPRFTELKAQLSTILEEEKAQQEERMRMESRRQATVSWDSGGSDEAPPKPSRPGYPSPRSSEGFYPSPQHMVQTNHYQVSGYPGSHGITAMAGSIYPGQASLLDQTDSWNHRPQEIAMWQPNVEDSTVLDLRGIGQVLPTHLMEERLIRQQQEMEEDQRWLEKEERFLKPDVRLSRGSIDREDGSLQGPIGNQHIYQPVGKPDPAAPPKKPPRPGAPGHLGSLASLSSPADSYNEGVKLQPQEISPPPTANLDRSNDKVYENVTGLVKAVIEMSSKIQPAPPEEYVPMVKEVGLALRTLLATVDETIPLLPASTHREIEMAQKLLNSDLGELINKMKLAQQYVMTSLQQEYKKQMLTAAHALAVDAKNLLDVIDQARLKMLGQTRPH
The test system of assay [4] is Fibrinogen (Alexa647-labelled). Nature of the assay: fibrinogen binders on compound microarrays, profiling panel, artefact control for SMM control-protein annotation, biochemical, small-molecule microarray, 635/667 nm fluorescence (AID 1131).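 Further: z-score merges 667 nm fluorescence with per-spot signal-to-noise over triplicate slides.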 The note with it: fibrinogen-A647 binding fluorescence, higher = more signal.
The target of assay [5] is Follistatin (Homo sapiens) (UniProt P19883). Nature of the assay: follistatin binders on small-molecule microarrays, primary screen, biochemical, small-molecule microarray, 635/667 nm fluorescence (AID 1132). The note with it: FST binding, 635 nm fluorescence, higher = more signal.
Sequence of Follistatin (Homo sapiens) (P19883 whole entry, looked up): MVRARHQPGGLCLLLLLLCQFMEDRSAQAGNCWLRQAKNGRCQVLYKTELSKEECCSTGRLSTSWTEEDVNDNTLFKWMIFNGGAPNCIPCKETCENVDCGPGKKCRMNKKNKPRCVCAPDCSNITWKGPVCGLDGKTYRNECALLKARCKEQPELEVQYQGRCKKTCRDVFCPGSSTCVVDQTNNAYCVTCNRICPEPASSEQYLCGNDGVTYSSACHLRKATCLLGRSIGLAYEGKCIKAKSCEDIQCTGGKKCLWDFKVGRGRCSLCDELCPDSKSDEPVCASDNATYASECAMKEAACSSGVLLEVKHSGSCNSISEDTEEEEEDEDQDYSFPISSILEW
For assay [6], the target named is Fibroblast growth factor 2 (Homo sapiens) (UniProt P09038). Nature of the assay: FGF2 binders on small-molecule microarrays, primary screen, biochemical, small-molecule microarray, 635/667 nm fluorescence (AID 1133). The note with it: small-molecule microarray binding, FGF2, fluorescence 635/667; higher = more signal.
Sequence of Fibroblast growth factor 2 (Homo sapiens) (P09038 whole entry, looked up): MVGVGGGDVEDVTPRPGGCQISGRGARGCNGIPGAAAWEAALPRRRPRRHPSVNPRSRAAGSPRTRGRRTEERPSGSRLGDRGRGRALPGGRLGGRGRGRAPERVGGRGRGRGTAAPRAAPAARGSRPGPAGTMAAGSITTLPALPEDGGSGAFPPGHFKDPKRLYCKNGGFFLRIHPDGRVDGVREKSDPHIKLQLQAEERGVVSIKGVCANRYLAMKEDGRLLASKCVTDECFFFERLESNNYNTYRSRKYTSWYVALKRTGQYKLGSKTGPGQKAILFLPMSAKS
Assay [7] can be described thus: mitochondrial membrane potential change in A549 cells, profiling panel, cell-based, JC-1 fluorescence, basal, 24 h, 100 nL (AID 1138).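 Further: A549 lung adenocarcinoma cells under basal conditions with no added stimulus; test concentration not given here.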 As to conditions: higher = more signal.
The next assay relates to Lefty1. Nature of the assay: Lefty1 binders on small-molecule microarrays, primary screen, biochemical, small-molecule microarray, 635/667 nm fluorescence (AID 1139). The note with it: small-molecule microarray binding, fluorescence 635/667; higher = more signal.
The test system of assay [8] is wheat germ agglutinin (Triticum aestivum), Alexa647-labelled. Nature of the assay: wheat germ agglutinin binders on compound microarrays, profiling panel, artefact control for SMM control-protein annotation, biochemical, small-molecule microarray, 635/667 nm fluorescence (AID 1140).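 Further: score merges 667 nm feature emission with signal to noise over triplicate slides.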 The note with it: WGA-A647 binding, 635 nm fluorescence, higher = more signal.
For assay [9], the target named is Luciferin 4-monooxygenase (Photinus pyralis) (UniProt P08659). Nature of the assay: firefly luciferase enzyme inhibitors, primary screen, biochemical, luminescence, purified enzyme, 2006 set (AID 1141).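 Further: cell-free assay with purified firefly luciferase at 100 ng per well in PBS; test concentration not given here.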 As to conditions: SteadyGlo luminescence, 30 min, higher = more signal, called active from +8 up or from −8 down.
Sequence of Luciferin 4-monooxygenase (Photinus pyralis) (P08659 whole entry, looked up): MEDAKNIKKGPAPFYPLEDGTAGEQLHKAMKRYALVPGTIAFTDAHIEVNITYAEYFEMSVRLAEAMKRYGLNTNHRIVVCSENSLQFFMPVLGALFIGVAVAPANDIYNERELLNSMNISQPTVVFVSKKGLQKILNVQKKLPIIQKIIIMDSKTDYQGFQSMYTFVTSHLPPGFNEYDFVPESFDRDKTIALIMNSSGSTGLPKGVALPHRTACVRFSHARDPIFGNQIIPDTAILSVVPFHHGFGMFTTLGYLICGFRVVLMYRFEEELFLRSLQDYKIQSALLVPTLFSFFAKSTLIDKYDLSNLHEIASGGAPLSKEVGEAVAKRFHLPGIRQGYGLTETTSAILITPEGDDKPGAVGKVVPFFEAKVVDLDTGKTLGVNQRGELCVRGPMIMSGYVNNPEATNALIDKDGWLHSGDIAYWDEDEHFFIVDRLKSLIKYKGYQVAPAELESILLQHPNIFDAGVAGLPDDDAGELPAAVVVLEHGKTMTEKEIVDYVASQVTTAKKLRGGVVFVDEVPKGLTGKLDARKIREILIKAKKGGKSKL
Assay [10] has as its system Wnt5a (protein binding on small-molecule microarray). Nature of the assay: Wnt5a binders on small-molecule microarray, primary screen, biophysical, 635/667 nm fluorescence (AID 1142).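 Further: fluorescence read at 667 nm with signal to noise per printed feature.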 As to conditions: 635 nm fluorescence, higher = more signal.
Assay [11] is described as follows: cell viability in Huh7 cells, primary screen, cytotoxicity control for HCV replication inhibitor project, CellTiter-Glo luminescence, basal, 48 h (AID 1143).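 Further: Huh7 hepatoma cells carrying a hepatitis C replication reporter with no stimulus; test concentration not given here.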 As to conditions: Huh7 HCV replicon, higher = more signal, called active from +8 up or from −8 down. On the technique in general: In ATP-based viability assays light output follows the ATP content of the culture.

Assay [12] is described as follows: P. aeruginosa biofilm formation inhibitors, primary screen, PAO1 strain, BacTiter-Glo luminescence, LB-PBS (AID 1144). As to conditions: 12 h, higher = more signal.
The nature of assay [13]: CREB reporter modulators without forskolin, primary screen, cell-based, PC12, CRE-LacZ reporter, unstimulated (AID 1145). As to conditions: no forskolin, luminescence, 4.5 h, higher = more signal, called active from +8 up or from −8 down.
Assay [14] in a line: CREB reporter modulators under forskolin, primary screen, cell-based, PC12, CRE-LacZ reporter, forskolin-stimulated (AID 1146).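 Further: PC12 cells with 6xCRE LacZ reporter stimulated by forskolin 10 µM; beta-galactosidase reporter signal reflecting CREB driven transcription.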 As to conditions: luminescence, 4.5 h, higher = more signal, called active from +8 up or from −8 down.
Assay [15] addresses Streptavidin (Streptomyces avidinii) (UniProt P22629). The assay can be described thus: streptavidin binders on small-molecule microarray, primary screen, artefact control for SMM compound annotation, biophysical, 635/667 nm fluorescence (AID 1147).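 Further: signal reflects streptavidin binding to arrayed compounds as a control protein.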 The note with it: streptavidin binding, higher = more signal.
Assay [16] can be described thus: small-molecule binders of probe aInhba, primary screen, biochemical, small-molecule microarray, 635/667 nm fluorescence (AID 1148).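 Further: score merges 667nm spot fluorescence with signal-to-noise for antibody binding to printed compounds.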 As to conditions: higher = more signal.
The target in assay [17] is Torsin-1A (Homo sapiens) (UniProt O14656). Nature of the assay: torsin A binders from cell lysate, primary screen, small-molecule microarray, wild-type, 635/667 nm (AID 1149). The note with it: COS7 hTOR1A-WT lysate, 635 nm fluorescence, higher = more signal.
Sequence of Torsin-1A (Homo sapiens) (O14656 whole entry, looked up): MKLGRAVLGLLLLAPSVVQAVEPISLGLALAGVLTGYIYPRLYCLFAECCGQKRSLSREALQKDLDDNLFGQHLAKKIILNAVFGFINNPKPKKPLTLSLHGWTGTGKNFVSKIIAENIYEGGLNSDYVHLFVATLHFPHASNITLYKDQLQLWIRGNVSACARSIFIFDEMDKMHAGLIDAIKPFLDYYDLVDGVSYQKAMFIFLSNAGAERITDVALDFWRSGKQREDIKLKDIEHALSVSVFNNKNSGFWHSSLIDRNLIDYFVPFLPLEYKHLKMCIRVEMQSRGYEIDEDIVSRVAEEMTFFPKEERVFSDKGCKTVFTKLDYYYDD
Assay [18] has the same target. The assay can be described thus: small-molecule binders of mutant TOR1A in lysate, primary screen, cell lysate, small-molecule microarray, COS7 lysate, 635/667 nm fluorescence (AID 1150).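 Further: score pools 667 nm emission and signal to noise measuring lysate protein binding.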 As to conditions: COS7 hTOR1A mutant lysate, 635 nm fluorescence, higher = more signal.
For assay [19], the system named is Sonic hedgehog protein (Shh). Nature of the assay: small-molecule binders of Shh protein, primary screen, biochemical, small-molecule microarray, 635/667 nm fluorescence (AID 1151).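 Further: Shh protein binding to compounds spotted on small-molecule microarray slides; score combines spot fluorescence intensity with signal-to-noise across triplicate slides.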 The note with it: small-molecule microarray binding, 635 nm fluorescence; higher = more signal.

Sequence of Streptavidin (Streptomyces avidinii) (P22629 whole entry, looked up): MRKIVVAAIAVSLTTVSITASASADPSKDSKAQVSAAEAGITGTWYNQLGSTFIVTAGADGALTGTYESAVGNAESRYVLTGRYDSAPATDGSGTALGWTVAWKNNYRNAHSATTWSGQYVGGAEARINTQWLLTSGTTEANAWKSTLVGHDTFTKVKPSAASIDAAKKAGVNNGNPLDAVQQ

`CCCC[C@@H]1C[C@H]1[C@@H](NC(=O)c1cccnc1)c1ccc(Cl)cc1`: the composite z-score in [1] is -1.38; in assay [2] it was -2.87; in assay [3], -0.518; in assay [4], -2.97; in [5] it was -2.16; in assay [6] it was -2.46. For the same compound, the composite z-score with Lefty1 was -2.59; in assay [8], -1.72; in assay [10] it was -0.769; in assay [15] it was -1.44; in [16], -0.335; with Torsin-1A (Homo sapiens) [17], -1.57. For the same compound, the composite z-score with Torsin-1A (Homo sapiens) [18] is -0.419; in assay [19], -1.35. For the same compound, the z-score in assay [7] is 0.66; in assay [9], 0.928 (inactive); in assay [11], -1.25 (inactive); in [12] it was -0.128 (inactive); in assay [13], -0.368 (inactive); in [14], 0.834 (inactive).
In the case of `CC(C)[Si](C#CCCCC#N)(O[C@H](c1ccccc1)c1cn(Cc2cccc(Cl)c2)nn1)C(C)C`, the composite z-score in assay [1] is 0.822; in assay [2] it was 0.953; in [3] it was -0.213; in assay [4], 0.902; in assay [5], 1.13; in assay [6] it was 0.955. Besides, the composite z-score in the assay with Lefty1 is 0.764; in [8], 0.276; in assay [10], 0.182; in [15] it was -0.0708; in [16], 0.0614; with Torsin-1A (Homo sapiens) [17], 1.42. Also, the composite z-score with Torsin-1A (Homo sapiens) [18] was 0.392; in [19] it was 1.21. Moreover, the z-score in assay [7] is 5.27; in [9], -0.513 (inactive); in assay [11] it was -2.2 (inactive); in assay [12], -0.603 (inactive); in assay [13] it was -0.215 (inactive); in assay [14], -0.859 (inactive).
As for `CC(C)CN1C(=O)[C@@]2(c3ccc([N+](=O)[O-])cc3)CC(=O)N(C3CCCCC3)[C@@H]2c2ccc(CO)cc21`, the composite z-score is -0.75 in [1]; -1.07 in assay [2]; -0.0035 in [3]; -1.05 in [4]; -1.29 in [5]; -0.875 in [6]. The composite z-score in the assay on Lefty1 is -0.919; in assay [8], 0.428; in assay [10], -0.409; in [15], -0.471; in assay [16], -0.237; in the assay with Torsin-1A (Homo sapiens) [17] it was -1.32. Moreover, the composite z-score with Torsin-1A (Homo sapiens) [18] is -1.67; in [19] it was -0.939. Also, the z-score in [7] was 0.766; in assay [9], 0.791 (inactive); in [11], -0.159 (inactive); in assay [12] it was -0.927 (inactive); in [13] it was -0.502 (inactive); in assay [14], 0.241 (inactive).
On to `COCCOC(=O)N1C(=O)[C@@]2(c3ccccc31)[C@H](C(=O)N1CCc3cc(OC)c(OC)cc3C1)[C@H]1C(=O)O[C@H](c3ccccc3)[C@H](c3ccccc3)N1[C@@H]2c1ccc(O)cc1`, for which the composite z-score in [1] was found to be 2.07; in [2], 1.18; in assay [3] it was 0.381; in [4], 0.864; in assay [5], 1.09; in assay [6], 1.26. Moreover, the composite z-score is 0.788 in the assay on Lefty1; 0.74 in assay [8]; 0.622 in assay [10]; 1.39 in [15]; -0.0889 in assay [16]; 1.06 in the assay with Torsin-1A (Homo sapiens) [17]. In addition, the composite z-score in the assay with Torsin-1A (Homo sapiens) [18] came to 1.31; in [19], 1.96. The z-score in [7] is 0.674; in [9], -5.57 (inactive); in assay [11], -3.5 (inactive); in [12], -0.726 (inactive); in [13], -0.0515 (inactive); in assay [14] it was 2.99 (inactive).
For `COc1ccc([Si](C)(C)[C@H]2[C@H](CCn3cc([C@H](O)c4ccccc4)nn3)O[C@@]3(C(=O)N(C)c4ccccc43)[C@@H]2C)cc1`, the composite z-score in assay [1] is -0.0799; in assay [2], 0.0391; in assay [3], 0.254; in assay [4], -1.37; in [5], 0.862; in assay [6], 0.322. Moreover, the composite z-score with Lefty1 is 1.23; in assay [8], -0.0898; in assay [10], -0.319; in assay [15] it was -0.814; in assay [16], -0.0221; in the assay with Torsin-1A (Homo sapiens) [17], -0.71. In addition, the composite z-score with Torsin-1A (Homo sapiens) [18] was -0.193; in assay [19], 1.36. For the same compound, the z-score in assay [7] was 1.65; in assay [9] it was -0.0548 (inactive); in [11], -3.31 (inactive); in [12] it was -0.573 (inactive); in assay [13], 2.69 (inactive); in [14], -1.28 (inactive).
